Results on 14 molecules are retold here after PubChem BioAssay.

A short description of assay [1]: inhibitors of TNFa-induced NFkB p65 translocation, primary screen, imaging, HUVEC, MLSMR starter and 10KST1 sets (AID 438;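 active = inhibition above 20% together with a positive visual image hit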;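 note: compound added about 3h40 before a 20 min TNFalpha stimulation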;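 for inhibition: signal is the nuclear over cytoplasmic p65 intensity ratio per well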). Conditions: HUVEC TNFa-induced p65 nuclear translocation; cell count: measured here: nuclei count (cytotoxicity indicator), at 2.08 µM; inhibition: at 2 µM, stronger effect = higher value, 0% TNFa-plus-vehicle, 100% no-TNFa wells.
A short description of assay [2]: inhibitors of mutant huntingtin aggregation, primary screen, imaging, exon1htt(103Q)mCFP cells, high-content imaging (AID 483;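 active = visual image review flags a hit and inhibition of aggregation exceeds 20%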;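 note: compound exposure lasted 3 days before fixation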;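 for nuclei count: percent of the per-plate median nuclei count of sample wells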). The note with it: exon1htt(103Q)mCFP cell line, aggregate imaging, at 2 µM; inhibition of aggregation: stronger effect = higher value; nuclei count: measured here: cell count, toxicity.
Assay [3] is described as follows: inhibitors of E-selectin induction by TNFa, primary screen, imaging, HUVEC, immunofluorescence, MLSMR starter and 10KST1 sets (AID 487;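 active = visually confirmed hit in the image check and inhibition above 20%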;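 for inhibition: signal is fraction of cell area covered by stained E-selectin grains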;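 for nuclei count: 100% = median nuclei count of all wells on the same plate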). Conditions: HUVEC TNFalpha-induced E-selectin immunofluorescence imaging, at 2 µM; inhibition: stronger effect = higher value; nuclei count: measured here: cell number, toxicity.
Assay [4] concerns the target Voltage-gated potassium channel subunit beta-2 (Rattus norvegicus) (UniProt P62483). The experiment in a line: KvBeta enzyme negative modulators, primary screen, biochemical, NADPH fluorescence (AID 622;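 active = fluorescence slope higher than the sample average by over 3 SD, cut at about -0.22 in these data, passing the limit was not always enough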;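 note: slope of raw intensity against log time taken from 70 to 1610 s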). The note with it: recombinant KvBeta, 4-cyanobenzaldehyde reduction, at 10 µM, stronger effect = higher value.
Assay [5] has the same target. The experiment in a line: KvBeta positive modulators, primary screen, biochemical, NADPH fluorescence (AID 623;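 active = NADPH fluorescence slope more negative than the mean of all samples by about 3 SD, 99.7% confidence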;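 note: fluorescence intensity change per second fitted from 20 to 320 s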). Conditions: Recombinant KvBeta, NADPH fluorescence decrease slope, 10 min; at 10 µM; stronger effect = lower value.
The target of assay [6] is Alpha-2C adrenergic receptor (Homo sapiens) (UniProt P18825). The experiment in a line: modulators of alpha2C/GIRK thallium flux, primary screen, cell-based, HEK293 alpha2C/GIRK1/2 (AID 624;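 active = fluorescence slope after compound addition differing from the mean of all screened samples at 99.7% confidence, in either direction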;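 note: slope of fluorescence ratio to pre-addition baseline per second over 15 to 24 s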). The note with it: thallium flux BTC fluorescence, at 10 µM, actives lie on both sides.
Sequence of Alpha-2C adrenergic receptor (Homo sapiens) (P18825 whole entry, looked up): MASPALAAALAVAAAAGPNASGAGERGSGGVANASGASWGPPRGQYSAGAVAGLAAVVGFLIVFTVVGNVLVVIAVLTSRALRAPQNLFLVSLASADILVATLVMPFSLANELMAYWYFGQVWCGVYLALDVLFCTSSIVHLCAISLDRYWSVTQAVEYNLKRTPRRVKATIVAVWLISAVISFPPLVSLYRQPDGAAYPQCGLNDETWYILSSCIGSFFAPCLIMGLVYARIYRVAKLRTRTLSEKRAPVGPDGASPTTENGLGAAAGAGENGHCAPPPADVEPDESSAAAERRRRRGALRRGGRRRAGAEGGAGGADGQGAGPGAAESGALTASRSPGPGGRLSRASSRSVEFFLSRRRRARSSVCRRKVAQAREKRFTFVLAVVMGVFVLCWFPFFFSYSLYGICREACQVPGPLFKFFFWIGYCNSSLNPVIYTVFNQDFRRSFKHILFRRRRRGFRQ
Assay [7] is described as follows: inhibitors of Sendai virus-induced IRF3 signaling, primary screen, TLR/RLR signaling modifier project, cell-based, Sendai virus stimulus, luciferase, 10K MLSCN set (AID 602276;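 active = inhibition at or above 50% at 10 µM; inactive = inhibition below 50%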;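 note: firefly luciferase from ISG56 promoter only with Renilla not read in this screen; 0% = Sendai virus plus DMSO and 100% = medium plus DMSO without virus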). Conditions: HEK293 RL24 IRF3 luciferase reporter, at 10 µM, stronger effect = higher value. (In general: In a reporter assay the amount or activity of a reporter protein is the signal.)
Assay [8] in a line: inhibitors of poly I:C-induced TLR3 signaling, primary screen, cell-based, poly I:C stimulus, luciferase, 10K MLSCN set (AID 602277). The note with it: HEK293-TLR3 RL24 IRF3 luciferase reporter, at 10 µM, stronger effect = higher value.

SMILES strings stand for the structures. Activity calls are given as the source filed them.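 Rule for the calls, unless noted: active = inhibition of the reporter signal at or above 50%; inactive = inhibition below 50%.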

Sequence of Voltage-gated potassium channel subunit beta-2 (Rattus norvegicus) (P62483 whole entry, looked up): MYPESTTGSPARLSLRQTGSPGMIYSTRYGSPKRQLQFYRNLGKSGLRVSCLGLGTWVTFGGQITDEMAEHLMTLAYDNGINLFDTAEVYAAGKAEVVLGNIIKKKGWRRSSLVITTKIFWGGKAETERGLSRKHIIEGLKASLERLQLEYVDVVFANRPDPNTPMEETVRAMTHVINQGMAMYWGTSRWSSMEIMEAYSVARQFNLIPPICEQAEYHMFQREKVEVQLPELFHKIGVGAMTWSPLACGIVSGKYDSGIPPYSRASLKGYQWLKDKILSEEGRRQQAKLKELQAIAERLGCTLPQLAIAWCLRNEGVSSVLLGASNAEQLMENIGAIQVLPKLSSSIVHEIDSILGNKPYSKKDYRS

A word on the inhibition: it is the change of the read-out against control, counted positive when it falls. As to `COc1cccc(Nc2cc(C)nc3ccccc23)c1`, the cell count in assay [1] turned out to be 259. The inhibition in assay [1] was 2.1% (inactive); in assay [3] it was -1% (inactive); in assay [7], -11.6% (inactive); in assay [8], 99.5% (active). The inhibition of aggregation in assay [2] is 11.8% (inactive). For the same molecule, the nuclei count in assay [2] worked out at 78.5%; in assay [3] it was 105%. The fluorescence slope in assay [4] is -0.412 (inactive). Also, the NADPH fluorescence slope in assay [5] was -6.3e-06 (inactive). Moreover, the slope in assay [6] is 0.00478 (inactive).
`CCOC(=O)N1CCC(NC(=O)CS(=O)(=O)Cc2nc(-c3ccccc3C)oc2C)CC1`: in assay [1], the cell count stood at 699. For the same molecule, the inhibition in assay [1] was -7.5% (inactive); in assay [3], -66.8% (inactive); in assay [7], 9.06% (inactive); in assay [8], -5.43% (inactive). The inhibition of aggregation in assay [2] is 2.1% (inactive). Moreover, the nuclei count was 96.6% in assay [2] and 119% in assay [3]. The fluorescence slope in assay [4] was -0.513 (inactive). For the same molecule, in assay [5], the NADPH fluorescence slope was -2.7e-05 (inactive). Besides, the slope in assay [6] was 0.00671 (inactive).
Turning to `COC(=O)C1(C(F)(F)F)N=C2Sc3ccccc3N2C(N2CCOCC2)=N1` (centres undefined), the cell count in assay [1] was determined as 760. The inhibition in assay [1] was -8.1% (inactive); in assay [3] it was -62.6% (inactive); in assay [7] it was 11.6% (inactive); in assay [8], 26.4% (inactive). For the same molecule, the inhibition of aggregation in assay [2] was 8.1% (inactive). For the same molecule, the nuclei count is 76.2% in assay [2] and 107% in assay [3]. For the same molecule, the fluorescence slope in assay [4] is -0.54 (inactive). The NADPH fluorescence slope in assay [5] was -4.9e-05 (inactive). For the same molecule, the slope in assay [6] was 0.00667 (inactive).
On to `Cn1c(=O)c2ncn(CC(=O)NCCOc3ccc(C(C)(C)C)cc3)c2n(C)c1=O`, for which the cell count in assay [1] was 762. The inhibition in assay [1] is 2.2% (inactive); in assay [3] it was -15.3% (inactive); in assay [7] it was -12.6% (inactive); in assay [8], -14.5% (inactive). Besides, the inhibition of aggregation in assay [2] was -9.8% (inactive). Moreover, the results for the nuclei count in assay [2] and in assay [3] were 103% and 106%, respectively. Besides, the fluorescence slope in assay [4] was -0.582 (inactive). Further, the NADPH fluorescence slope in assay [5] was -3.7e-05 (inactive). Further, the slope in assay [6] was 0.00671 (inactive).
`CCN1CCN(C(CNC(=O)c2ccc3c(c2)OCO3)c2cccnc2)CC1` (centres undefined): in assay [1], the cell count came to 796. In addition, the inhibition in assay [1] is -13.5% (inactive); in assay [3] it was -10.9% (inactive); in assay [7] it was -18.9% (inactive); in assay [8], -1.81% (inactive). Moreover, in assay [2], the inhibition of aggregation was 0.6% (inactive). Also, the nuclei count was determined as 98% in assay [2] and 109% in assay [3]. Moreover, the fluorescence slope in assay [4] is -0.541 (inactive). The NADPH fluorescence slope in assay [5] is 1.4e-05 (inactive). For the same molecule, in assay [6], the slope is 0.00612 (inactive).
In the case of `Cc1ccc(N2CCN(S(=O)(=O)N(C)C)CC2)c(C)c1`, in assay [1], the cell count was determined as 393. Also, the inhibition was -2.4% (inactive) in assay [1], -55.1% (inactive) in assay [3], 2.52% (inactive) in assay [7] and 4.97% (inactive) in assay [8]. In assay [2], the inhibition of aggregation is 23.9% (inactive). Further, the nuclei count in assay [2] turned out to be 75.5%; in assay [3] it was 107%. For the same molecule, in assay [4], the fluorescence slope was -0.559 (inactive). Moreover, the NADPH fluorescence slope in assay [5] is -3.5e-06 (inactive). Further, the slope in assay [6] is 0.00671 (inactive).
On to `CCCCOCCCNC(=O)c1ccc(NC(C)=O)cc1`, for which, in assay [1], the cell count turned out to be 416. Besides, the inhibition in assay [1] is -1.6% (inactive); in assay [3], 8.8% (inactive); in assay [7], -11% (inactive); in assay [8] it was 3.52% (inactive). Moreover, the inhibition of aggregation in assay [2] was 1.3% (inactive). Besides, the values for the nuclei count in assay [2] and in assay [3] were 99.3% and 115%, respectively. Moreover, the fluorescence slope in assay [4] was -0.45 (inactive). Besides, the NADPH fluorescence slope in assay [5] was 7.9e-06 (inactive). Moreover, the slope in assay [6] is 0.00392 (inactive).
In the case of `Cn1c2c(c(=O)n(C)c1=O)C(c1cccc(Br)c1)C1C(=O)c3ccccc3C1=N2` (centres undefined), the cell count in assay [1] came to 720. For the same molecule, the inhibition is -5.8% (inactive) in assay [1], 3.3% (inactive) in assay [3], 8.12% (inactive) in assay [7] and 12.5% (inactive) in assay [8]. For the same molecule, in assay [2], the inhibition of aggregation is 2.7% (inactive). Also, the nuclei count in assay [2] came to 110%; in assay [3], 109%. In addition, the fluorescence slope in assay [4] is -0.585 (inactive). The NADPH fluorescence slope in assay [5] is -6.2e-05 (inactive). The slope in assay [6] was 0.00438 (inactive).
Turning to `O=c1[nH]c(NCc2ccccc2)nc2c1CCCC2`, the cell count in assay [1] is 580. Moreover, the inhibition in assay [1] is 4.4% (inactive); in assay [3], 46% (inactive); in assay [7] it was -1.14% (inactive); in assay [8] it was -4.72% (inactive). The inhibition of aggregation in assay [2] is -3.3% (inactive). In addition, the nuclei count was 112% in assay [2] and 101% in assay [3]. Moreover, the fluorescence slope in assay [4] was -0.348 (inactive). Besides, the NADPH fluorescence slope in assay [5] was -3.1e-05 (inactive). Moreover, in assay [6], the slope is 0.00472 (inactive).
Regarding `CCN(CC)c1ccc(NC(=O)c2nc3nc(C)cc(C(F)F)n3n2)cc1`, in assay [1], the cell count came to 650. Also, the inhibition in assay [1] is -1.9% (inactive); in assay [3], -10.1% (inactive); in assay [7], 21.5% (inactive); in assay [8], -6.45% (inactive). The inhibition of aggregation in assay [2] is 14.6% (inactive). The nuclei count in assay [2] is 98.5%; in assay [3] it was 114%. Moreover, the fluorescence slope in assay [4] is -0.535 (inactive). Also, the NADPH fluorescence slope in assay [5] is -3.4e-05 (inactive). Also, the slope in assay [6] is 0.00747 (inactive).
Take `O=C(COC(=O)C12CC3CC(CC(C3)C1)C2)NCc1ccco1`: in assay [1], the cell count turned out to be 661. For the same molecule, the inhibition in assay [1] was 3.4% (inactive); in assay [3], -28.3% (inactive); in assay [7] it was 11.1% (inactive); in assay [8], 31.8% (inactive). The inhibition of aggregation in assay [2] is -6.5% (inactive). The nuclei count in assay [2] worked out at 109%; in assay [3], 113%. The fluorescence slope in assay [4] is -0.561 (inactive). Moreover, the NADPH fluorescence slope in assay [5] was 7.7e-06 (inactive). Further, the slope in assay [6] is 0.00593 (inactive).
In the case of `O=C(NCc1cccs1)C1CC(=O)N(C2CCCC2)C1` (centres undefined), the cell count in assay [1] was 376. The inhibition in assay [1] was -14.4% (inactive); in assay [3], -121% (inactive); in assay [7], -9.61% (inactive); in assay [8], -21.8% (inactive). Besides, the inhibition of aggregation in assay [2] was -18.1% (inactive). Besides, the results for the nuclei count in assay [2] and in assay [3] were 97.2% and 172%, respectively. Also, the fluorescence slope in assay [4] is -0.56 (inactive). In addition, the NADPH fluorescence slope in assay [5] was 4.8e-05 (inactive). Further, the slope in assay [6] was 0.00628 (inactive).
As to `O=C(c1cnc2n(c1=O)CCS2)N1CCc2ccccc21`, the cell count in assay [1] is 529. Also, the inhibition is 9.1% (inactive) in assay [1], -39.6% (inactive) in assay [3], 14.9% (inactive) in assay [7] and 27% (inactive) in assay [8]. In assay [2], the inhibition of aggregation is -15.5% (inactive). Further, the nuclei count in assay [2] and in assay [3] was 114% in each case. Besides, the fluorescence slope in assay [4] is -0.51 (inactive). For the same molecule, the NADPH fluorescence slope in assay [5] is 4.8e-06 (inactive). Besides, the slope in assay [6] was 0.00669 (inactive).
In the case of `COC(=O)CC1SCCNC1=O` (centres undefined), in assay [1], the cell count amounted to 308. Besides, the inhibition in assay [1] is 0.8% (inactive); in assay [3], 38.9% (inactive); in assay [7], 0.969% (inactive); in assay [8], -5.15% (inactive). For the same molecule, in assay [2], the inhibition of aggregation was -7.1% (inactive). Besides, the nuclei count amounted to 97.9% in assay [2] and 98.8% in assay [3]. In assay [4], the fluorescence slope is -0.552 (inactive). In assay [5], the NADPH fluorescence slope was 2e-05 (inactive). Also, the slope in assay [6] was 0.00463 (inactive).
